BoNT-A LC inh2: inhibitors of Botulinum neurotoxin A light chain protease; multiplex microsphere protease substrate cleavage, flow cytometry; inhibition, % at 10 µM; hit rate 0.17% among 360,000; AID 588499; also: plate controls were buffer without enzyme for full effect and enzyme alone for no effect
BoNT F protease: BoNT F light chain protease inhibition | Multiplex microsphere protease cleavage assay, flow cytometry | inhibition, % at 10 µM | hit rate 0.22% among 360,000 | AID 588497; in the data active = inhibition above about 35%, passing the limit was not always enough; inconclusive = no clear call, values can overlap the other calls; also: plate controls were buffer without enzyme for full effect and enzyme alone for no effect
GDH-TPI inh: inhibits GDH-TPI coupling enzymes, artifact for Mtb FBA screen | GDH-TPI coupled enzyme counterscreen, NADH absorbance | inhibition, % at 4.8 µM | hit rate 1.2% among 360,000; in the data active = inhibition above about 30%;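 also: 0% = DMSO wells and 100% = wells lacking the enzyme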
Bead autofluor: flagged as autofluorescent in microsphere protease counterscreen | compound autofluorescence counterscreen, microsphere flow cytometry; active compounds read high | fluorescence intensity (concentration not given with the values) | hit rate 3.1% among 360,000 | AID 624483; in the data active = fluorescence intensity above about 16000; inconclusive = no clear call, values can overlap the other calls
FBA Mtb inh: inhibitors of M. tuberculosis fructose-bisphosphate aldolase; inhibition, % at 1 µM; purified M. tuberculosis FBA, fluorescence read-out; hit rate 2.3% among 360,000; AID 588726; in the data active = inhibition above about 27%;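 also: 0% = vehicle and 100% = reference inhibitor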
Anthrax LF inh2: blocks Bacillus anthracis lethal factor protease; P15917; multiplex microsphere protease cleavage assay, LF; inhibition, % at 10 µM; hit rate 0.12% among 360,000; also: plate controls were buffer without enzyme for full effect and enzyme alone for no effect
Numbers without * were called inactive; ? = inconclusive; . = no result shown. Hits are enriched below; roughly 6.6% of the tested compounds scored in any of these assays. Rule as the data show it, unless noted: active = inhibition above about 30%; inconclusive = no clear call, values can overlap the other calls; inactive = below that.

SMILES	BoNT-A LC inh2	BoNT F protease	GDH-TPI inh	Bead autofluor	FBA Mtb inh	Anthrax LF inh2
Clc1ccccc1CSc1snnc1-c1ccccc1	?	-4.4	-3.0	20983*	-0.1	-2.5
Cc1cccc(N2CCN(Cc3ccc4c(c3)OCO4)CC2)c1C	-2.4	-20.8	-5.4	3995	0.5	1.1
O=C(COC(=O)c1cc(Cl)nc(Cl)c1)NCc1ccc2c(c1)OCO2	-0.4	2.9	6.6	3232	0.8	-1.7
COc1ccc2c(c1)C(C)=CC(C)(C)N2S(=O)(=O)c1ccc(Br)cc1	0.3	4.1	7.9	4632	0.2	8.5
O=S(=O)(Nc1ccc(-c2csc(-c3ccccc3)n2)cc1)c1ccc(F)cc1	-0.9	-6.1	0.8	2125	2.7	-6.0
COc1ccc2cc(C(c3nnnn3C3CCCC3)N3CCOCC3)c3nnnn3c2c1 (stereo unspecified)	0.9	0.6	12.2	4703	4.7	-5.8
CN1CCN(c2ccc(CNC(=O)c3ccc(-c4cnn(C)c4)c4ccoc34)cc2)CC1	0.0	-7.5	0.9	3442	-1.7	-1.9
O=C(NCc1ccccc1F)C1CCN(C(=O)NCc2ccccc2)CC1	-1.8	-2.9	13.3	17003*	-5.6	-5.8
Cc1ccc(NC(=O)CN2C(=O)S/C(=C\c3ccc(OCC(=O)O)c(Br)c3)C2=O)cc1	-3.0	9.6	-1.5	3363	0.1	-14.6
Cn1cnc([N+](=O)[O-])c1Sc1ncccc1N	-0.6	-1.8	24.2	22024*	-2.8	-0.7
CC(C(=O)Nc1ccc2c(c1)OCO2)n1cnc2c1c(=O)n(C)c(=O)n2C (stereo unspecified)	0.2	-5.7	2.5	3962	-0.6	2.3
CC1OC(Oc2ccc3ccc(=O)oc3c2-c2c(O)ccc3cc(Oc4ccc5ccc(=O)oc5c4)c(=O)oc23)C(O)C(O)C1O (stereo unspecified)	-0.7	-10.5	45.3*	3979	2.6	-3.2
N=c1c(C(=O)NCc2ccc3c(c2)OCO3)cc2c(=O)n3ccccc3nc2n1CC1CCCO1 (stereo unspecified)	1.3	-0.4	4.3	5738	16.2	0.9
C[C@H](O)[C@@H]1C(=O)N2CCc3ccc(N4CCN(C)CC4)cc3[C@@H]2C[C@@H]1N(C)C(=O)c1ccc(C#N)cc1	-0.3	-4.5	4.2	3508	-0.9	-6.2
CC(=O)/C(N=Nc1ccc(C(=O)O)cc1[N+](=O)[O-])=C(\C)O	0.6	6.8	68.8*	?	-1.8	-2.9
Cc1c(O)ccc2c(CC(=O)N[C@@H](Cc3ccccc3)C(=O)O)cc(=O)oc12	0.4	-1.3	14.7	2814	164.8*	10.8
CCc1nnc(NC(=O)CN2C(=O)/C(=C/c3cc(OC)c(OC)c(OC)c3)SC2=S)s1	2.2	-25.5	13.7	2483	-6.1	4.5
Cc1cc(C)c(C)c(OCc2nc(-c3cccnc3)no2)c1	2.0	2.0	-1.9	21478*	-1.5	-3.9
CCOC(=O)CSc1nc2c(sc(=S)n2Cc2ccco2)c(=O)n1-c1ccccc1	-0.2	4.1	32.9*	11224	-2.4	-2.5
Cc1ccc(NC(=S)N/N=C/c2ccc(OCCC(C)C)cc2)c(C)c1	0.4	0.5	35.9*	4082	2.8	-3.4
O=c1ccc2cc(S(=O)(=O)N3CCN(c4ccccc4F)CC3)ccc2o1	0.2	-2.1	5.4	6138	-0.2	2.3
COc1ccc(CCNC(=O)c2ccccc2NC(=O)c2ccco2)cc1OC	-0.5	-6.0	-15.6	3086	-3.5	-2.1
COc1ccc(N2CCN(/C(=N\S(=O)(=O)c3ccc(C)cc3)Nc3nc(C)cc(C)n3)CC2)cc1	2.3	0.3	-7.0	19034*	1.2	-2.8
NS(=O)(=O)c1ccc(CCNC(=O)C2CCCCN2S(=O)(=O)c2ccccc2)cc1 (stereo unspecified)	1.6	0.4	0.0	21340*	-0.5	-17.4
Cc1ccc2nc(Cc3ccc(N)cc3)[nH]c2c1	-1.5	-12.7	9.3	6723	1.0	-10.1
SMILES	BoNT-A LC inh2	BoNT F protease	GDH-TPI inh	Bead autofluor	FBA Mtb inh	Anthrax LF inh2
COc1ccc(CCNC(=O)c2cnn(-c3ccc(C)c(C)c3)c2NC(=O)c2ccco2)cc1OC	?	5.9	-0.5	22833*	0.1	-0.7
CC(=Cc1ccccc1)C=C1SC(=S)N(CCCC(=O)Nc2ccc(C(=O)O)c(O)c2)C1=O	0.5	-5.2	30.9*	3409	-4.2	-9.1
O=C(Nc1cnccn1)c1ccc(F)cc1Cl	-2.3	24.0	-7.4	4250	0.4	9.0
Cc1cc(NCc2ccccc2)nc(-c2ccccc2O)n1	?	-1.6	0.0	20264*	6.1	-0.1
NS(=O)(=O)c1ccc(NC(=O)c2cc(-c3cccs3)nc3ccccc23)cc1	1.1	7.1	11.5	2582	24.2	-1.1
COc1ccc(-c2csc(C3=C(O)CN(CCCN4CCCC4=O)C3=N)n2)cc1OC	0.0	-1.9	19.5	3696	-2.7	-7.9
C=C1c2ccccc2S(=O)(=O)N(Cc2ccccc2)C1COCc1ccccc1 (stereo unspecified)	0.3	0.2	-1.7	3683	-3.0	4.0
CC1(C)CC(=O)C=C(Nc2ccc(S(N)(=O)=O)cc2)C1	-0.5	-5.2	38.1*	10993	2.3	-1.9

Source: PubChem (several laboratories)
